The values below come from PubChem BioAssay (Tox21).

Assay [1] deals with Thyrotropin receptor (Homo sapiens) (UniProt P16473). Kind of assay: qHTS assay to identify small molecule agonists of the thyroid stimulating hormone receptor (TSHR) signaling pathway (AID 1224843; calls by dose curve; note: nearly all actives have a fitted effect of over 45% in size). The method in brief:
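Agonist activity read as cAMP rise via d2/cryptate HTRF competition, 1 h room-temperature detection, in HEK293 cells expressing TSHR. Fifteen-point titrations, each run in triplicate, with a 30 min room-temperature incubation beforehand.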

Assay [2] is described as follows: qHTS assay to identify small molecule agonists of the hypoxia (HIF-1) signaling pathway - cell viability counter screen (AID 1224844; calls by dose curve; note: nearly all actives have a fitted effect of over 50% in size). A digest of the protocol: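 Same wells as the HIF-1 reporter screen; ME-180 cells carrying HRE-bla, 17 hr treatment at 37C; CellTiter-Glo luminescence read after 30 min at room temperature.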
Background: Quantitative high-throughput screening tests each substance at several concentrations.

Assay [3] is described as follows: qHTS assay to identify small molecule agonists of the hypoxia (HIF-1) signaling pathway (AID 1224846; active = well fitted activation curve with a large enough effect in the signal ratio in the repeat runs, not every such curve was filed as active; the % refers to the signal ratio). The method in brief:
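In ME-180 cells bearing an HRE-bla construct, 17 h treatment with DMSO-dissolved compounds at 37C was followed by CCF4-AM loading to quantify reporter induction.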

The nature of assay [4]: qHTS assay to identify small molecule agonists of H2AX - cell viability counter screen (AID 1224847; calls by dose curve; note: nearly all actives have a fitted effect of over 30% in size; note: potency is the fitted concentration of half-maximal effect). The method in brief:
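Cytotoxicity counter screen in wild-type CHO-K1 cells: a 3 hr compound treatment at 37C across 15 concentrations, followed by CellTiter-Glo luminescence to gauge viable cells.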

The nature of assay [5]: qHTS assay to identify small molecule antagonists of the estrogen related receptor (ERR) signaling pathway from Tox21 library (AID 1224848). Note: nearly all actives have a fitted effect of over 50% in size. Note: potency is the fitted concentration of half-maximal effect. The method in brief: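 Luciferase luminescence (ONE-Glo, 30 min room temperature) was the read-out. Cells of the NTP-supplied ERR line, 2,000 per well, were given 6 h at 37 C before compound addition in DMSO and 18 h exposure at 37 C.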

Assay [6] in a line: qHTS assay to identify small molecule agonists of the estrogen related receptor (ERR) signaling pathway from Tox21 library (AID 1224849; calls by dose curve; note: nearly all actives have a fitted effect of over 15% in size). The conditions noted are these: ERR reporter cell line, ONE-Glo luciferase, 18 h; at 92.4 µM (top of the series) unless noted. A digest of the protocol: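 Reporter cells (ERR, NTP source) treated with Tox21 10K compounds 18 h, 37 C. Readout: ONE-Glo luminescence, 30 min RT.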

A short description of assay [7]: qHTS RealTime-Glo MT Cell Viability Assay in HEK293 cells - 32 hour (AID 1224868). Note: nearly all actives have a fitted effect of over 50% in size. Note: potency is the fitted concentration of half-maximal effect. The method in brief:
(§1)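 Nonlytic real-time viability readout: viable cells convert prosubstrate to NanoLuc substrate, giving luminescence proportional to live cell number. HEK293, 600 cells/well, compound added after 5 h, continuous culture at 37 C.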

The nature of assay [8]: A CellTox Green Cytotoxicity Assay to monitor cytotoxicity in HEK293 cells - 0 hour (AID 1224869). Note: nearly all actives have a fitted effect of over 50% in size. A digest of the protocol: (§2)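 Homogeneous no-lysis format: HEK293 cell suspension mixed with CellTox Green reagent, seeded, incubated 5 h at 37 C/5% CO2, then dosed by pintool with compound in DMSO.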
Assay [9] is described as follows: qHTS RealTime-Glo MT Cell Viability Assay in HepG2 cells - 40 hour (AID 1224870). Note: nearly all actives have a fitted effect of over 50% in size. A digest of the protocol: (§3)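 Real-time viability: cells seeded at 600 per well together with NanoLuc and cell-permeant prosubstrate, compounds added after 5 h incubation. Luminescence tracked at 0, 8, 16, 24, 32 and 40 h of exposure.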
Assay [10] can be described thus: A CellTox Green Cytotoxicity Assay to monitor cytotoxicity in HEK293 cells - 40 hour (AID 1224871). Note: nearly all actives have a fitted effect of over 45% in size. The method in brief: as §2
The nature of assay [11]: qHTS RealTime-Glo MT Cell Viability Assay in HEK293 cells - 16 hour (AID 1224872). Note: nearly all actives have a fitted effect of over 50% in size. Note: potency is the fitted concentration of half-maximal effect. The method in brief: as §1
Assay [12] in a line: qHTS RealTime-Glo MT Cell Viability Assay in HepG2 cells - 8 hour (AID 1224873). Note: nearly all actives have a fitted effect of over 55% in size. A digest of the protocol: as §3
Assay [13] in a line: qHTS RealTime-Glo MT Cell Viability Assay in HEK293 cells - 40 hour (AID 1224874). Note: nearly all actives have a fitted effect of over 50% in size. Note: potency is the fitted concentration of half-maximal effect. The conditions noted are these: RealTime-Glo luminescence; max response: active compounds read low. A digest of the protocol: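 Measured as luminescence from the same continuously cultured HEK293 wells at successive time points (0, 8, 16, 24, 32, 40 h) after compound addition. Reagent present from seeding; dosing at 5 h; incubation 37 C.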

Assay [14] is described as follows: A CellTox Green Cytotoxicity Assay to monitor cytotoxicity in HEK293 cells - 24 hour (AID 1224875). Note: nearly all actives have a fitted effect of over 45% in size. A digest of the protocol: as §2
A short description of assay [15]: qHTS RealTime-Glo MT Cell Viability Assay in HepG2 cells - 32 hour (AID 1224877). Note: nearly all actives have a fitted effect of over 55% in size. A digest of the protocol: (§4)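 Luminescence read-out: viable HepG2 cells reduce a prosubstrate to a NanoLuc substrate, giving a signal proportional to live cell number. Reads taken at 0, 8, 16, 24, 32 and 40 h of compound exposure at 37 C.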
Assay [16] in a line: A CellTox Green Cytotoxicity Assay to monitor cytotoxicity in HepG2 cells - 24 hour (AID 1224878). Note: nearly all actives have a fitted effect of over 45% in size. The method in brief:
(§5)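 Fluorescent DNA-binding dye, 600 HepG2 cells/well, 5 h preincubation then compound in DMSO; same plates read at 0–40 h, 37 C.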

Assay [17] can be described thus: A CellTox Green Cytotoxicity Assay to monitor cytotoxicity in HepG2 cells - 40 hour (AID 1224879). Note: nearly all actives have a fitted effect of over 40% in size. Note: potency is the fitted concentration of half-maximal effect. A digest of the protocol: as §5
Assay [18] in a line: qHTS assay to identify small molecule agonists of H2AX (AID 1224845; active = well fitted activation curve with a large enough effect in the signal ratio in the repeat runs, not every such curve was filed as active; the % refers to the signal ratio). A digest of the protocol:
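Phospho-H2AX Ser139 measured by HTRF (ex 320 nm; em 665 and 620 nm) after 24 hr antibody incubation. Compounds, 15 concentrations, 0.76% DMSO, were applied to CHO-K1 cells for 3hr at 37C before lysis.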

The nature of assay [19]: qHTS RealTime-Glo MT Cell Viability Assay in HepG2 cells - 24 hour (AID 1224867). Note: nearly all actives have a fitted effect of over 50% in size. The method in brief:
as §4

Assay [20] can be described thus: A CellTox Green Cytotoxicity Assay to monitor cytotoxicity in HepG2 cells - 16 hour (AID 1224876). Note: nearly all actives have a fitted effect of over 45% in size. A digest of the protocol:
as §5

A number with no mark means an inactive call. Inconclusive results are not listed. Active and inactive are the calls of the source. Unless noted, calls come from the whole dose curve; as a rule, active = well fitted curve in the direction sought with a large enough effect in the repeat runs; inconclusive = weak or mixed curves; inactive = no such curve, though single readings can be large; an effect the other way counts as inactive or inconclusive.
% is set by controls: 0 for no effect and ±100 for the full control effect.

Sequence of Thyrotropin receptor (Homo sapiens) (P16473 whole entry, looked up): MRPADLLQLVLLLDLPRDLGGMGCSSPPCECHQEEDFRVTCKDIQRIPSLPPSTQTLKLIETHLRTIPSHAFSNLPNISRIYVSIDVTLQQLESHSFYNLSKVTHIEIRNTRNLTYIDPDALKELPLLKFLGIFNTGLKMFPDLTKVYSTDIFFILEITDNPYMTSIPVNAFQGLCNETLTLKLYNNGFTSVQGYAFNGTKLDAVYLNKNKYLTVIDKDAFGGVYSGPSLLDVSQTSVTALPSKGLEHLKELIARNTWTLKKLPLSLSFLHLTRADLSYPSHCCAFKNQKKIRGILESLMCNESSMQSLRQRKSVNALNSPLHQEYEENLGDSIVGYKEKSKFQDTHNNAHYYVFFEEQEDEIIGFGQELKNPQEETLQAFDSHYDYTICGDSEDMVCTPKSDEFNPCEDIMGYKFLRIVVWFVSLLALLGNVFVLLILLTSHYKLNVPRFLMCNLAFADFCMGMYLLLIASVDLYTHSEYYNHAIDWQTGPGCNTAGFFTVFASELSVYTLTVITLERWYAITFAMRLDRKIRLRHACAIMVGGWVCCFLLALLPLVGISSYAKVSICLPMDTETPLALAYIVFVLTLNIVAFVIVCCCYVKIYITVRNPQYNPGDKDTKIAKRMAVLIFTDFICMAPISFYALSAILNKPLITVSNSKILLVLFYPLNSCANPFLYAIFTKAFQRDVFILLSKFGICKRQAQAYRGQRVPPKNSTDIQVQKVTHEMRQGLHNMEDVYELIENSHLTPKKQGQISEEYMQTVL

With `Cc1ccc(N)cc1C`, the Potency result in [1], in [2], in assay [4], in [5], in [7] and in [8] was “inactive” throughout. The Potency result in assay [9], in [10], in assay [11], in assay [12], in [14] and in assay [15] was “inactive” in each case. For the same compound, the Potency result in assay [16] and in [17] was “inactive” in each case. In addition, the compound was classed as inactive in assay [3]. In assay [6], the activity change, positive = activation was 19.9% (active). Further, in assay [13], the max response was 13.4%.

Consider `ClCCCCBr`, for which the Potency entry in assay [2], in assay [18], in [4], in [19], in assay [7] and in [8] was “inactive” throughout. For the same compound, the Potency entry in [9], in assay [10], in [11], in assay [12], in assay [14] and in assay [20] was “inactive” in each case. Besides, the Potency result in assay [15], in [16] and in [17] was “inactive” in each case. The compound was classed as inactive in assay [3]. Further, in assay [13], the max response is -9.07%.

Take `CCOP(=S)(OCC)SCSCC`: the Potency result in assay [2], in assay [18], in assay [4], in assay [19], in assay [7] and in [8] was “inactive” each time. For the same compound, the Potency entry in assay [9], in assay [10], in assay [11], in assay [12], in assay [14] and in assay [20] was “inactive” throughout. For the same compound, the Potency entry in [15], in assay [16] and in [17] was “inactive” throughout. Further, the result in assay [3] was inactive. For the same compound, the max response in assay [13] is 1.39%.

`Clc1ccc(C2(Cn3cncn3)CC(Br)CO2)c(Cl)c1` (centres undefined): the Potency entry in assay [2], in [18], in [19], in assay [8], in assay [9] and in assay [10] was “inactive” throughout. Further, the Potency result in assay [20] and in [15] was “inactive” each time. Besides, the outcome in assay [3] was inactive. In addition, the Potency in [4] is 112 µM (active); in assay [5], 15.3 µM (active); in assay [7] it was 27.4 µM (active); in [11], 24.4 µM (active); in assay [13] it was 21.7 µM (active); in assay [17], 38.7 µM (active). In addition, the activity change, positive = activation in [6] is -55.5%.

Regarding `C=COC(C)=O`, the Potency result in assay [2], in assay [18], in assay [4], in assay [19], in [7] and in assay [8] was “inactive” in each case. For the same compound, the Potency entry in assay [9], in assay [10], in assay [12], in [14], in [20] and in assay [15] was “inactive” each time. Besides, the Potency entry in assay [16] and in assay [17] was “inactive” throughout. Also, in assay [3], the result was inactive. In addition, in assay [13], the max response is 2.49%.

In the case of `CCCN(CCC)c1c([N+](=O)[O-])cc(S(C)(=O)=O)cc1[N+](=O)[O-]`, the Potency result in [2], in assay [18], in [4], in [19], in [8] and in assay [9] was “inactive” throughout. The Potency result in [10], in assay [14], in [15], in [16] and in assay [17] was “inactive” each time. In addition, in [3], the compound was classed as inactive. In [6], the activity change, positive = activation was -24.5%. In addition, the Potency is 13.8 µM (active) in assay [7] and 15.5 µM (active) in [13].

For `CC1(C)[C@H](C=C(Cl)Cl)[C@@H]1C(=O)O[C@@H](C#N)c1cccc(Oc2ccccc2)c1`, the Potency result in assay [2], in [18], in [4], in assay [19], in assay [7] and in assay [8] was “inactive” each time. The Potency entry in [10], in assay [11], in assay [12], in assay [14], in assay [20] and in assay [15] was “inactive” in each case. The Potency result in assay [16] and in assay [17] was “inactive” in each case. Further, the compound was called inactive in [3]. Also, in assay [13], the max response is 0.601%.
